From PubChem
Hits are enriched below; roughly 4.3% of the tested compounds scored in any of these assays.
esBAF inh = blocks esBAF chromatin remodeling in mouse ES cells; reporter increase, % at 12.5 µM; AID 602393; Bmi1-luciferase knock-in reporter, 24 h; 100% = twice the neutral-well signal; 350,000 tested, 2% active; in the data active means activation above about 40%; inconclusive means no clear call, values can overlap the other calls;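 further: 0% = median of the plate's neutral control wells and 100% = double that signal; a rise in the Bmi1 reporter signal indicates esBAF inhibition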
HSF-1 act = increases HSF-1 driven luciferase reporter signal. NIH3T3-HGL HSF-1 luciferase reporter, MG132, 8 h; 100% = twice DMSO control signal. activation, % at 9 µM. 300,000 tested, 1.7% active;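 active means mean replicate activation of at least 50% with a set share of replicates each reaching 50%; inconclusive means only one of those two conditions met; inactive means mean below 50% and too few replicates reaching it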;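 further: 0% = median of the neutral control wells and 100% = twice that signal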
Wnt act = activators of Wnt/beta-catenin signaling; Wnt/beta-catenin reporter cell assay, activator, plate reader; activation, % at 9.35 µM; 300,000 tested, 1.2% active; in the data active means activation above about 30%, passing the limit was not always enough; inconclusive means no clear call, values can overlap the other calls;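 further: 0% = neutral control wells and 100% = positive control wells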
MITF act = activators of MITF-driven TRPM1 promoter activity in SK-MEL-5 cells | SK-MEL-5 TRPM1-promoter luciferase, 24 h; % of positive control, neutral wells = 0 | activation, % at 12.5 µM | 300,000 tested, 0.75% active | AID 588334;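 active means mean activation of at least 80% with every replicate also reaching 80%; inconclusive means mean reaches 80% but some replicate falls short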;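 further: 0% = neutral control wells and 100% = parthenolide positive control wells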
SMARCA2 act = activators of SMARCA2 function; MG213 cells, MMTV-luciferase reporter, dexamethasone, overnight; 370,000 tested, 1% active; activation, % at 9.1 µM; in the data active means activation above about 7.8%;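 further: 0% = vehicle wells and 100% = reference activator wells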
HSF1 inhib = HSF1 inhibition; 300,000 tested, 0.77% active; NIH3T3-HGL HSE-luciferase, MG132-induced, luminescence 8 h; active compounds read low; activity change, negative = inhibition, % at 7.5 µM (by protocol); AID 2098;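 active means more than half of replicate wells show activity change below -50%, luminescence cut by over half; inconclusive means some wells, but at most half, below -50%; inactive means no replicate well below -50%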;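 further: luciferase reports HSF-1 transcriptional activity via heat shock element; 0% = median of DMSO wells and -100% = zero luminescence signal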
Starred values were filed as active, the others as inactive.

What do the screens show for `COc1ccc(NC(=O)N(C)C[C@H]2OCCCC[C@@H](C)Oc3ccc(NS(=O)(=O)c4cccs4)cc3C(=O)N([C@H](C)CO)C[C@@H]2C)cc1`?
esBAF inh: -8

What do the screens show for `O=C(CCN1C(=O)/C(=C/c2ccccc2)SC1=S)NNC(=O)c1ccncc1`?
HSF-1 act: -11; Wnt act: -2; MITF act: -3; SMARCA2 act: 2; HSF1 inhib: -1

How did Clc1ccccc1OCc1nnc(-c2ccccc2Br)o1 do in these assays?
esBAF inh: 115*; HSF-1 act: 49; MITF act: 99*; SMARCA2 act: 4; HSF1 inhib: 38

Results for CC(=O)NNc1ncnc2c1cnn2-c1ccc(C)c(C)c1 ?
HSF-1 act: -31; Wnt act: 0; MITF act: 42; SMARCA2 act: 0; HSF1 inhib: -21

What do the screens show for `C[C@@H]1CN([C@@H](C)CO)C(=O)Cc2cc(NC(=O)NC3CCCCC3)ccc2O[C@@H]1CN(C)C(=O)Nc1ccccc1`?
esBAF inh: 1

Results for CC(Nc1ncnc2sccc12)c1ccccc1 (stereo not given) ?
esBAF inh: -16; HSF-1 act: -84; Wnt act: -4; MITF act: -22; SMARCA2 act: -6; HSF1 inhib: -81*

Results for O=C(CSc1nnc(SCc2ccccc2Cl)s1)N/N=C/c1ccc(C(=O)O)cc1 ?
esBAF inh: -2; Wnt act: 19; MITF act: 10; SMARCA2 act: 4

How did CC#CC(=O)N1CCC(C(=O)Nc2ccc(Oc3ccccc3)nc2)CC1 do in these assays?
esBAF inh: 41*; HSF-1 act: 20; Wnt act: 14; MITF act: 27; SMARCA2 act: 0; HSF1 inhib: 4

What do the screens show for `c1ccc2c(-c3csc(-c4ccncc4)n3)c[nH]c2c1`?
esBAF inh: 52*; HSF-1 act: -10; Wnt act: 28; MITF act: 126*; SMARCA2 act: 1; HSF1 inhib: 1

How did Cc1cc(N2CCCC2)ccc1/C=C1/C(=O)N(C)C(=S)N1C do in these assays?
esBAF inh: 13; HSF-1 act: 9; Wnt act: -2; MITF act: -30; SMARCA2 act: -3; HSF1 inhib: 5

What do the screens show for `C/C(=N\NC(=O)c1ccccc1)c1ccccc1F`?
esBAF inh: 20; HSF-1 act: 20; Wnt act: 57*; MITF act: 47; SMARCA2 act: 0; HSF1 inhib: 20

How did C[C@@H]1CCCCO[C@@H](CN(C)C(=O)Nc2ccc(F)cc2)[C@H](C)CN([C@H](C)CO)C(=O)c2cc(NS(=O)(=O)c3ccc(Cl)cc3)ccc2O1 do in these assays?
esBAF inh: 8

What do the screens show for `CC(C)(C)C(=O)NC(=S)Nc1ccc(C(F)(F)F)cc1`?
esBAF inh: 40; HSF-1 act: 19; Wnt act: 43*; MITF act: 18; SMARCA2 act: -2; HSF1 inhib: 12

What do the screens show for `CCCN(C)C[C@@H]1Oc2cc(C#Cc3cccnc3)ccc2S(=O)(=O)N([C@@H](C)CO)C[C@@H]1C`?
esBAF inh: 0

How did CC(C)NC(=O)Nc1ccc2c(c1)C(=O)N([C@@H](C)CO)C[C@H](C)[C@@H](CN(C)C(=O)NC(C)C)O2 do in these assays?
esBAF inh: 1

How did c1ccc(-c2csc(N3CCN(c4ccccn4)CC3)n2)cc1 do in these assays?
esBAF inh: 61*; HSF-1 act: 43; Wnt act: inconclusive; MITF act: 59; SMARCA2 act: 1; HSF1 inhib: 17

Results for COc1ccc(NC(=O)N(C)C[C@@H]2Oc3ccc(NS(=O)(=O)c4ccc(C)cc4)cc3C(=O)N([C@@H](C)CO)C[C@H]2C)cc1 ?
esBAF inh: -20

How did C[C@@H]1CN([C@@H](C)CO)C(=O)c2cccc(NS(=O)(=O)c3ccc(Cl)cc3)c2O[C@H]1CN(C)Cc1ccc(Cl)c(Cl)c1 do in these assays?
esBAF inh: 0

What do the screens show for `COc1ccc(CNC(=S)NCc2ccc(OC(C)C)cc2)cc1`?
HSF-1 act: 2; Wnt act: -3; MITF act: -14; SMARCA2 act: 2; HSF1 inhib: -3

What do the screens show for `COC(C(=O)Nc1ccnn1C1CCN(C(=O)c2ccc(C=O)cc2)CC1)c1ccccc1` (stereo not given)?
esBAF inh: 1; HSF-1 act: 15; Wnt act: -3; MITF act: 9; SMARCA2 act: -1; HSF1 inhib: 7

How did O=C(NC[C@@H]1[C@H](c2ccccc2)[C@@H](CO)N1C(=O)Cc1cccnc1)C1CCC1 do in these assays?
esBAF inh: -3

Results for C[C@@H]1CN([C@H](C)CO)C(=O)c2cccc(N(C)C)c2O[C@@H]1CN(C)Cc1ccc(Cl)c(Cl)c1 ?
esBAF inh: -5
